The panel holds about 83,000 compounds, 20% with a hit somewhere; the sample as a whole holds those more often.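 The endpoint reported here, percent growth, reads 100 for growth as untreated, 0 for no net growth and -100 for all cells dead.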 Unmarked numbers belong to inactive results. Calls of active or inactive are those of the source. Rule for the calls: active = growth percent below 10; inactive = the rest.

Common to all, as to assay: NCI-60 one-dose screen, 48 h (100 = growth as untreated, 0 = no growth, -100 = all killed)
Conditions in all cases: 10 µM

For assay [1], the system named is RPMI-8226 leukemia.
In assay [2] the test system is OVCAR-8 ovarian.
Assay [3] has as its system OVCAR-5 ovarian.
The subject of assay [4] is OVCAR-4 ovarian.
The test system of assay [5] is SK-OV-3 ovarian.
Assay [6] concerns IGROV1 ovarian.
Assay [7] relates to OVCAR-3 ovarian.
Assay [8] relates to HS 578T breast.
The test system of assay [9] is NCI/ADR-RES ovarian.
Assay [10] relates to T-47D breast.
Assay [11] has as its system BT-549 breast.
Assay [12] has as its system MDA-MB-435 melanoma.
Assay [13] deals with SW-620 colon.
Assay [14] relates to MCF7 breast.
In assay [15] the test system is HCT-116 colon.
The subject of assay [16] is HCC-2998 colon.
Assay [17] has as its system KM12 colon.

Regarding `COc1cc(NC(=O)CCSc2nc3ccc(C)cc3c(=O)n2Cc2ccccc2)cc(OC)c1OC`, the growth in assay [1] was 83.8%; in [2], 29.9%; in assay [3], 94.2%; in [4] it was -32.1% (active); in assay [5] it was 30.2%; in [6], 110%. Moreover, the growth in assay [7] is 67.9%; in [8] it was 6.72% (active); in assay [9], 83.8%; in assay [10], 65.6%; in assay [11], 95.5%; in [12] it was 92.1%. The growth in assay [13] was 84.5%; in [14] it was 77.6%; in assay [15], 35%; in assay [16], 112%.
Regarding `CC/C(=C(/c1ccc(OCCN(C)C)cc1)c1ccc(OC(=O)CCC(=O)c2c(C)[nH]c(/C=C3\N=C(c4ccc[nH]4)C=C3OC)c2C)cc1)c1ccccc1`, the growth in assay [1] was -22.3% (active); in assay [2], 22.8%; in assay [3] it was 65.3%; in [4], 37.4%; in assay [5] it was 63.5%; in assay [6], 27.6%. The growth in assay [7] was 33%; in assay [8], 8.4% (active); in [9], 20.7%; in assay [10], 22.7%; in [11], 48.4%; in assay [12] it was 14%. Besides, the growth in assay [13] is -42% (active); in assay [14], -12.1% (active); in assay [15], 5.92% (active); in [16], 41.6%.
For the compound `COc1ccc(-c2nc(-c3nc4cc(Cl)c(Cl)cc4[nH]3)c3ccccn23)cc1`, the growth was 49.9% in assay [1]; 31.6% in [2]; 91.6% in [3]; -34.2% (active) in assay [4]; -25.1% (active) in assay [5]; 75.9% in assay [6]. Further, the growth is 39% in assay [7]; 12.9% in assay [8]; 51.4% in assay [9]; 66.5% in assay [10]; 71.9% in assay [11]; 65.2% in assay [12]. For the same compound, the growth in [13] was 79.6%; in [14] it was 69.6%; in assay [15], 24.8%; in assay [16], 76.4%.
As to `CC(=O)N1C/C(=C/c2ccc(Cl)cc2)C(=O)/C(=C/c2ccc(Cl)cc2)C1`, the growth is -45.2% (active) in assay [1]; 4.95% (active) in [2]; 18.2% in [3]; 10.9% in assay [4]; -10.9% (active) in [5]; -55.7% (active) in assay [6]. The growth in assay [7] was -40.6% (active); in assay [8], 14.5%; in assay [9], 10.4%; in assay [10], 30.1%; in assay [11], -27.2% (active); in assay [12], -50.3% (active). The growth in assay [13] is -62.4% (active); in [14] it was -48.4% (active); in assay [15], -66.4% (active); in assay [16], -85.1% (active).
`Cc1ccc(C(=O)N2C/C(=C/c3ccccc3)C(=O)/C(=C/c3ccccc3)C2)cc1`: the growth in [1] is -23.1% (active); in [2], 48.7%; in assay [3] it was 105%; in [4] it was 75.3%; in [5] it was 78.9%; in assay [6] it was 69.1%. Besides, the growth in [7] was 57.9%; in assay [8], 9.99% (active); in assay [9], 66.1%; in assay [10] it was 61.8%; in assay [11], 49.2%; in assay [12], -14.1% (active). Also, the growth in assay [13] is 15.8%; in assay [14], 7.53% (active); in assay [15], -55.5% (active); in assay [16] it was -48% (active).
In the case of `COc1cccc(Cn2c(-c3nonc3N)nc3ccccc32)c1`, the growth in assay [1] was 4.9% (active); in assay [2], 21.4%; in assay [3], 37.5%; in assay [4] it was 32.2%; in assay [5], 6.27% (active); in assay [6] it was 28.1%. The growth in assay [7] is -54% (active); in [8], 3.15% (active); in assay [9], 14.4%; in assay [10], 55.1%; in assay [11], 47.9%; in [12], -73.9% (active). The growth was 14.4% in assay [13], 15.5% in assay [14], 18.3% in assay [15] and 23.7% in [16].
With `COc1ccc(-c2nnc(-c3c(-c4ccccc4)nc4ncccn34)o2)cc1OC`, the growth in assay [1] was 94.8%; in [2], 99%; in [3], 91.7%; in assay [4], 93.1%; in assay [5], 95.9%; in assay [6] it was 98.5%. Besides, the growth in assay [7] was 108%; in [8], 98.3%; in assay [9], 101%; in [10] it was 87.2%; in assay [11], 88.6%; in [12] it was 117%. For the same compound, the growth in assay [13] is 109%; in assay [14], 102%; in assay [15], 103%; in [16], 106%; in assay [17], 100%.
On to `CCOC(=O)N1C/C(=C/c2ccc(F)cc2)C(=O)/C(=C/c2ccc(F)cc2)C1`, for which the growth is -29% (active) in assay [1]; 9.76% (active) in assay [2]; 24.2% in [3]; 9.8% (active) in [4]; 12.7% in assay [5]; -34.1% (active) in assay [6]. Further, the growth in assay [7] was -29.2% (active); in assay [8] it was -10.5% (active); in assay [9], 9.49% (active); in assay [10], 30.5%; in assay [11] it was -44.3% (active); in assay [12] it was -47.4% (active). Besides, the growth in [13] was -66% (active); in assay [14] it was -45.9% (active); in assay [15], -83.9% (active); in [16], -80.9% (active).
For the compound `O=C1/C(=C\c2ccc(F)cc2)CN(C(=O)c2ccc([N+](=O)[O-])cc2)C/C1=C\c1ccc(F)cc1`, the growth in [1] was -13.3% (active); in assay [2], 19.5%; in [3] it was 77.1%; in assay [4], 50.5%; in assay [5], 50.8%; in [6], 33.9%. The growth in [7] was 10.3%; in assay [8], -9.57% (active); in assay [9] it was 24.3%; in assay [10], 64.5%; in assay [11], 5.36% (active); in [12], -30% (active). The growth in [13] was -58.4% (active); in assay [14] it was -9.52% (active); in assay [15], -72.7% (active); in assay [16] it was -79.1% (active).

(Values after PubChem BioAssay (NCI).)
